High-throughput results as filed in PubChem BioAssay.
A selection: hits, their analogues and other compounds. The true share with any hit is near 7.5%.
VP16 counter = Gal4-VP16 reporter inhibition counter-screen; Drosophila S2 Gal4-VP16 UAS-luciferase, luminescence, 20 h; Potency, µM (highest dose often 53.6 µM), for inactives: at the highest dose activity, negative = inhibition, usual class: inhibitors; actives 3.5% (n = 310,000); AID 2546;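 note: Gal4-VP16 expression switched on by copper sulfate through the metallothionein promoter; potency is the fitted concentration of half-maximal effect; nearly all actives have a fitted effect of over 50% in size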
B2AR arrestin = recruits beta-arrestin to the human beta2-adrenergic receptor; P07550; beta-arrestin recruitment to beta2AR, cell-based reporter; Potency, µM (series often up to 46.1 µM), without a hit: at the highest dose activation, usual class: activators; actives 0.02% (n = 330,000); AID 492947;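 note: potency is the fitted concentration of half-maximal effect; 0% = DMSO controls and full agonism = EC100 isoproterenol or metaproterenol; nearly all actives have a fitted effect of over 65% in size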
Target sequence (P07550 whole entry, looked up): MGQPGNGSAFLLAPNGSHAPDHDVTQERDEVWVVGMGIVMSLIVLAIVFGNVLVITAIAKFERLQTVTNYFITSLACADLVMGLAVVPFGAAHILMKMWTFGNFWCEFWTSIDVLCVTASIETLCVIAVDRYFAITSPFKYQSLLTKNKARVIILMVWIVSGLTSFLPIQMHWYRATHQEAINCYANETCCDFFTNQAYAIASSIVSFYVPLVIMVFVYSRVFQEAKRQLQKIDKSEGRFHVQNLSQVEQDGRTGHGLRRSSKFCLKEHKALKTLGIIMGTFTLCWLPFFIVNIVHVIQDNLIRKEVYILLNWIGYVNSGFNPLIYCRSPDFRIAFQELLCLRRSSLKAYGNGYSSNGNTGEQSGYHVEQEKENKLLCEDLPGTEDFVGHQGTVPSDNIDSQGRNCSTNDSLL
TSHR antagonist = blocks TSH signaling through the human TSH receptor; TSHR-expressing cells, TSH-stimulated cAMP HTRF, 2 h; hits give low values; activity change, negative = inhibition, % at 11.5 µM; P16473; actives 0.2% (n = 330,000); AID 504810;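 active = activity change below a set negative limit, meaning inhibition stronger than a set level, cut at about -70% in these data; inconclusive = activity change between two set negative limits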
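TSHR-expressing cells, 200/well, pre-treated with compound, then stimulated with EC80 TSH (4nM final) for 2 hours at 37 deg C. cAMP measured by competitive HTRF: anti-cAMP cryptate antibody in lysis buffer plus cAMP-d2, read after 30 minutes at room temperature.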
RORg inh = inhibitors of mouse ROR gamma transcriptional activity; P51450; Drosophila S2 Gal4-RORgamma UAS-luciferase reporter, 20 h; Potency, µM (top dose mostly 53.6 µM), without a hit: at the top dose activity change, negative = inhibition, hits mostly inhibitors; actives 5.4% (n = 310,000); note: potency is the fitted concentration of half-maximal effect; nearly all actives have a fitted effect of over 60% in size
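Using a luciferase readout, inhibitors were identified by reduced reporter activity in Drosophila cells coexpressing a copper-inducible Gal4–ROR gamma fusion and UAS-driven Photinus luciferase, incubated 20 hr after 700 uM copper sulfate.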
ELG1 repair inh = ELG1-dependent DNA repair inhibition; HEK293T ELG1-luciferase reporter, luminescence, 16 h; DNA damage induced by 5-fluorouridine; Potency, µM (doses to about 46.1 µM), for inactives: at the top dose activity change, negative = inhibition, actives largely listed as inhibitors; actives 2.3% (n = 330,000); note: potency is the fitted concentration of half-maximal effect; nearly all actives have a fitted effect of over 55% in size
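DMSO vehicle served as the neutral condition. Each well held 2,000 cells given 5-fluorouridine plus compound; after 16 hr at 37 °C/5% CO2, ONE-Glo was added and luciferase measured 30 min later.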
An asterisk follows results filed as active; ? = inconclusive; . = no result shown; [ ] = another dose, or the depositor's remark. Unless noted, calls come from the whole dose curve; as a rule, active = well fitted curve in the direction sought with a large enough effect; inconclusive = small, poorly fitted or top-dose-only effect, or another doubt; inactive = no such curve, though single readings can be large; an effect the other way counts as inactive or inconclusive. Unless noted, % is set by controls: 0 for no effect and ±100 for the full control effect.

SMILES | VP16 counter | B2AR arrestin | TSHR antagonist | RORg inh | ELG1 repair inh
Cc1cccc(NC(=S)NCc2ccc3c(c2)OCO3)c1C | 13µM* | -2% | 10 | 5µM* | 4%
CCOC(=O)c1c(-c2ccc(C)o2)csc1NC(=O)CN(C)CC(=O)Nc1ccc(C)cc1 | ? | 0% | -5 | 13µM* | 15µM*
COc1ccccc1C(=O)NCCNc1nc2cc(C)cc(C)c2cc1C#N | -9% | -1% | 29 | 11% | 9.2µM*
O=C(Cc1ccc([N+](=O)[O-])cc1)Nc1nccs1 | -27% | -1% | 11 | 0% | ?
CCN(C(=O)COc1cc(=O)n(CC)c2ccccc12)c1cc(Cl)ccc1OC | -1% | 0% | -10 | -12% | 21µM*
c1ccc2cc(CCO[C@H]3CCCCO3)ncc2c1 | . | 0% | -14 | . | ?
O=C(Nc1ccc2c(c1)C(=O)OC2)c1ccc(Cl)cc1Cl | -10% | 0% | 10 | 22% | ?
CCCc1cc(-c2n[nH]c(=S)n2C(C)c2ccccc2)cs1 (centres undefined) | 7.1µM* | 0% | -1 | 7.1µM* | -1%
CCOC(=O)N1CCN(C(=O)CSCC(=O)Nc2nc(-c3cccs3)cs2)CC1 | -5% | 0% | -5 | ? | 26µM*
Cc1nc(NC(=O)c2ccco2)sc1-c1csc(Nc2ccc(Cl)cc2)n1 | -7% | -1% | -21 | 24% | 18µM*
CCN(CC)C(=O)CSc1nnc(COc2ccccc2)n1CC | 4% | 0% | -5 | -1% | ?
CN1C2CCC1/C(=C\c1ccc(F)cc1)C(=O)/C2=C/c1ccc(F)cc1 | 11% | 3% | 3 | -25% | 18µM*
CCOc1ccc(NC(=S)Nc2ccc(C)c([N+](=O)[O-])c2)cc1 | ? | 0% | -1 | 14µM* | -8%
COC1=C(OC)C(=O)C(C/C=C(\C)CC/C=C(\C)CC/C=C(\C)CC/C=C(\C)CC/C=C(\C)CC/C=C(\C)CC/C=C(\C)CC/C=C(\C)CC/C=C(\C)CCC=C(C)C)=C(C)C1=O | -6% | . | . | 1% | .
Cc1cccc(C(=O)N2CCCCCC2)c1 | 2% | 0% | -6 | 0% | 3%
COC(=O)c1sc2ccccc2c1-n1cccc1C(=O)C(=O)Nc1ccc(C)cc1 | 1% | 0% | -24 | 11% | ?
CN1N=C(C(=O)NC2CCCc3c2cnn3-c2ccc(F)cc2F)CCC1=O (centres undefined) | ? | 0% | 16 | ? | -4%
COc1ccc(-c2nc(CS(=O)CC(=O)NCc3ccco3)c(C)o2)cc1 (centres undefined) | -1% | 1% | 14 | -23% | 0%
COc1ccc(-c2nn(-c3ccccc3)cc2/C=N/O)cc1OC | 1.8µM* | 0% | -4 | 1µM* | -14%
COc1ccc(OC)c(/C=C/C(=O)N(C)CC(=O)Nc2ccc(N3CCOCC3)cc2)c1 | . | 0% | -6 | . | -28%
COc1ccccc1-c1nc2ccccc2nc1-c1ccccc1 | 8% | 0% | -12 | 3% | -10%
O=[N+]([O-])c1ccc(/C=N/N/C(=N/c2ccccn2)c2ccccn2)cc1 | -4% | -1% | 4 | 11µM* | ?
O=c1cnc2cnc(N3CCNCC3)nc2n1CCc1ccccc1 | -21% | . | . | -1% | .
COc1ccc(OC)c(-c2csc(NC(=O)c3ccc(OCC4CCCO4)cc3)n2)c1 (centres undefined) | -12% | 0% | ? | 12% | 6.5µM*
O=C(O)c1ccc(N/N=C/c2ccc3nccnc3c2)cc1 | 0.32µM* | 0% | 16 | 0.1µM* | ?
SMILES | VP16 counter | B2AR arrestin | TSHR antagonist | RORg inh | ELG1 repair inh
O=C(Nc1nnc(-c2ccc(F)cc2)o1)c1ccc(S(=O)(=O)N2CCOCC2)cc1 | 0.71µM* | 0% | -18 | 0.63µM* | 7.3µM*
O=C(COc1cccc2ccccc12)Nc1nc2ccccc2[nH]1 | 11µM* | 0% | 0 | 10µM* | -10%
Cc1ccc(C)c(S(=O)(=O)N2CCCCC2CCNC(=O)C(=O)NCCc2ccco2)c1 (centres undefined) | . | 0% | -21 | . | ?
CC(C)C(NS(=O)(=O)c1ccccc1F)C(=O)OCC(=O)NCc1ccco1 (centres undefined) | . | 0% | 12 | . | 14%
Cc1ccc(CC2CC(=O)N(c3nc4ccccc4s3)C2=O)cc1 (centres undefined) | 1% | -1% | -2 | 5% | 3%
O=S(=O)(Nc1cccc(-c2ccc(N3CCCCCC3)nn2)c1)c1cccc(F)c1 | ? | 1% | -19 | 6% | ?
Cc1cc2cc(CNC(=S)NCc3ccccc3)ccc2n1C | ? | 0% | -5 | 18µM* | -7%
CS(=O)(=O)N1CCN(c2ccc(NC(=S)NC(=O)c3cccs3)cc2)CC1 | -12% | 0% | 32 | 6% | 16%
O=C(CCN1CCOCC1)c1ccccc1 | -4% | 0% | 4 | ? | -10%
Cc1cc(OCC(=O)Nc2ccncc2)c(C)cc1Br | 13µM* | -1% | -25 | ? | -13%
COc1ccc(OC)c(NC(=O)c2cc3n(n2)C(C(F)(F)F)CC(c2ccc4c(c2)OCO4)N3)c1 (centres undefined) | -13% | 0% | -12 | 5% | 5%
CC(C)C[C@@H](CC(=O)N[C@@H](CCC(=O)O)CC(=O)O)NC(=O)[C@@H]1CNCC[C@H]1NC(=O)C[C@@H](NC(=O)C[C@H](CO)NC(=O)[C@@H]1CNCC[C@H]1N)C(C)C | 6% | . | . | -15% | .
CCC(C)[C@H](NC(=O)[C@H](Cc1ccccc1)n1c(=O)[nH]c2ccccc2c1=O)C(=O)N1CCC[C@@H]1C(=O)O (some centres undefined) | -1% | 0% | -8 | -4% | ?
O=C(NNC(=O)C1[C@H]2CCCC[C@@H]12)Nc1cccc2ccccc12 (some centres undefined) | 3% | 0% | -8 | 1% | 26µM*
CCOc1cc2[nH]c(=S)n(CCCN3CCOCC3)c(=O)c2cc1OCC | -17% | 0% | 4 | -13% | -10%
Cc1csc(NC(=O)c2ccc(COc3ccccc3)o2)n1 | -17% | 0% | 15 | -12% | ?
COc1ncnc2c1NC1=C(S2)C(=NCCC(=O)O)CC(C)(C)C1 | 18µM* | 0% | 3 | ? | 10%
O=[N+]([O-])c1ccc(CSc2nnc(Cc3ccccc3)n2-c2ccc(F)cc2)cc1 | 10µM* | 0% | -4 | ? | ?
CCC(C)(C)C1CCC2(CC1)NC(=S)N(c1ccccc1)N2 (centres undefined) | ? | 0% | -2 | ? | 8.2µM*
O=C(NCc1ccc(CNC(=O)c2ccco2)cc1)c1ccco1 | 8% | 0% | 10 | 3% | 0%
CCOC(=O)Cc1c(C)nc2c(-c3ccc(Cl)cc3)cnn2c1C | 22% | 0% | -17 | ? | 8%
N#Cc1sc(NCc2ccccn2)nc1Cl | 16% | 0% | -11 | -21% | 12%
CC(C)C[C@H](NC(=O)N1CCn2c1nc1ccccc12)C(=O)NCc1ccc2c(c1)OCO2 | -2% | -1% | 0 | -3% | -1%
COc1c(O)c(O)cc2c1oc1c3cc(C)ccc3oc(=O)c21 | -20% | . | . | ? | .
Cc1cccc(CN2CCN(C(=S)Nc3ccccc3)CC2)c1 | ? | 3% | 1 | 4µM* | 4%
COC(=O)C1=C[C@@H](C(=O)OC)C2C3=C(C(=O)[C@@]2(C)NC(=O)c2ccccc2)[C@H](c2ccccc2)[C@@H]2C(=O)N(c4ccccc4)C(=O)[C@@H]2[C@@H]3C1 (some centres undefined) | 0% | . | . | -9% | .
c1ccc(-c2cc(-c3nn4c(-c5ccco5)nnc4s3)c3ccccc3n2)cc1 | ? | 0% | -20 | ? | 21µM*
